Laboratory results: PubChem BioAssay (NCI)
Compounds without any hit were thinned out: in the full panel of roughly 83,000, 20% have a hit.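 Single-concentration screen, 48 h exposure, 96-well plates. Endpoint: percent growth. Below 10 = active.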 Active and inactive are the calls of the source.

Legend:
Experiment in all cases: NCI-60 one-dose screen, 48 h (100 = growth as untreated, 0 = no growth, -100 = all killed)
Settings in all cases: 10 µM unless noted
[1] = tested on: HCT-15 colon
[2] = tested on: HT29 colon
[3] = tested on: SNB-75 CNS
[4] = tested on: SNB-19 CNS
[5] = tested on: U251 CNS
[6] = tested on: PC-3 prostate
[7] = tested on: SK-MEL-5 melanoma
[8] = tested on: UACC-62 melanoma
[9] = tested on: LOX IMVI melanoma
[10] = tested on: SK-MEL-28 melanoma

Measured: growth

Cc1ccnc(Nc2ccc([N+](=O)[O-])c(NCCN3CCOCC3)n2)c1
active: [1] 8.47% | [7] -3.36%
inactive: [2] 10.9% | [3] 56.8% | [4] 58.3% | [5] 23.2% | [6] 12.2% | [8] 37.3% | [9] 22.8% | [10] 72%

COc1ccc(/C=C(/c2ccccc2)[N+](=O)[O-])c(OC)c1
inactive: [3] 53.3%
active: [1] -36.4% | [2] -19.2% | [4] -9.71% | [5] -59.8% | [6] -20.6% | [7] -25% | [8] -53.9% | [9] -83.5% | [10] -25.3%

CCN(CC)CCN1C(=O)c2c(c(C)c3c(oc4ccc(OC)cc43)c2C)C1=O
inactive: [1] 90% | [2] 87.5% | [3] 116% | [4] 88% | [5] 87.3% | [6] 90.7% | [7] 82.7% | [8] 97% | [9] 93.3% | [10] 91.6%

CN1CCN(C(=O)[C@@]2(C)CC[C@]3(C)CC[C@]4(C)C(=CC[C@@H]5[C@@]6(C)CCC(=O)NC(C)(C)[C@@H]6CC[C@]54C)[C@@H]3C2)CC1
inactive: [1] 30.3% | [3] 87.3% | [4] 79.4% | [5] 40.4% | [6] 27.4% | [8] 26.4%
active: [2] 3.61% | [7] -41% | [10] -6.92%

O=C1Nc2ccccc2/C1=C\c1c[nH]c2ccc(Br)cc12
inactive: [1] 48.7% | [2] 86.7% | [3] 56.1% | [4] 88.6% | [5] 85% | [6] 70.8% | [7] 35.4% | [8] 80.1% | [9] 50.6% | [10] 72.7%

COc1ccc(/C=C(/C(=O)n2cnnn2)c2cc(OC)c(OC)c(OC)c2)cc1
inactive: [1] 15.5% | [3] 15.4% | [4] 17.4% | [5] 17.9% | [6] 13.1% | [7] 15.2% | [8] 20.1% | [10] 43.8%
active: [2] 8.2%

CSC1=Nc2c(c(C)c(-c3ccccc3)n2CCCC(=O)O)C2=NC(=O)C[C@H](C)N12
inactive: [1] 127% | [2] 94.1% | [3] 79.7% | [4] 101% | [5] 103% | [6] 97.6% | [7] 92.4% | [8] 107% | [10] 105%

CC1(C)CC2=C3C=C[C@@H]4[C@@]5(C)CCC(=O)C(C)(C)[C@@H]5CC[C@@]4(C)[C@]3(C)CC[C@@]2(C(=O)O)C[C@H]1O
inactive: [2] 14% | [3] 19.2% | [4] 32.1% | [5] 22.6% | [6] 40.4% | [7] 14% | [8] 20.6% | [10] 25%
active: [1] 6.74% | [9] 7.33%

CNC1=C([N+](=O)[O-])C(c2ccc(OC)cc2)C(C#N)=C(c2cccs2)O1 (configuration not stated)
inactive: [1] 108% | [2] 118% | [3] 95.5% | [4] 105% | [5] 101% | [6] 101% | [7] 100% | [8] 101% | [9] 95.3% | [10] 122%

Cc1ccc(S(=O)(=O)N2CCC(=O)c3ccccc32)cc1
inactive: [1] 42.9% | [2] 68.4% | [3] 42.8% | [4] 69.4% | [5] 49.4% | [6] 74.8% | [7] 63.3% | [8] 67.7% | [9] 76.4% | [10] 80.3%

CCOc1c(OC)cc2c(c1O)C(=O)N[C@@H]1[C@@H](O)[C@@H](O)[C@H](O)C[C@@H]21
inactive: [1] 102% | [2] 100% | [3] 93.5% | [4] 99% | [5] 96.7% | [6] 100% | [7] 101% | [8] 93.1% | [9] 98.1% | [10] 105%

Nc1[nH]c(=S)nc2oc(-c3ccccc3)c(-c3ccccc3)c12
inactive: [1] 97.3% | [2] 101% | [3] 90.3% | [4] 98% | [5] 103% | [6] 97.4% | [7] 102% | [8] 91.5% | [9] 98% | [10] 101%

CC(=O)ON1CCCC(P(=O)(OCCSC(=O)C(C)(C)C)OCCSC(=O)C(C)(C)C)C1=O (configuration not stated)
inactive: [1] 12.1% | [2] 19.3% | [3] 52% | [4] 19% | [6] 48.1% | [8] 20.4% | [9] 25.8% | [10] 30.7%
active: [5] 6.6% | [7] -2.99%
